Activity calls are given as the source filed them. The calls were made as follows: active = hit-call score of the fitted dose curve at least 0.9, where 1 is the maximum; inactive = score below 0.9.
Read-out: Cytochrome P450 7A1 (Homo sapiens) (UniProt P22680)
Assay: LTEA_HepaRG_CYP7A1: Life Technologies and Expression Analysis (LTEA) Assay for Cytochrome P450 7A1 (CYP7A1) using HepaRG (AID 2283496)
Conditions: mRNA level, 48 h; actives raise or lower the signal
Protocol: LTEA_HepaRG is a cell based, multiplexed-readout assay that uses HepaRG, a human liver cell line, with measurements taken at 48 hours after chemical dosing on a 96-well plate.LTEA_HepaRG_CYP7A1 is one of 102 assay component(s) measured in the LTEA HepaRG cell culture assay. It is a marker of NR mediated metabolism.Data from the assay component LTEA_HepaRG_CYP7A1 was analyzed into 1 endpoint. This assay endpoint, LTEA_HepaRG_CYP7A1, was analyzed with bidirectional fitting relative to DMSO as the negative control and baseline of activity. Using a type of inducible reporter, measures of mRNA induction for gain or loss-of-signal activity can be used to understand regulation of transcription factor activity. To generalize the intended target to other relatable targets, this assay endpoint is annotated to the cyp intended target family, where the subfamily is xenobiotic metabolism.
A total of 1060 chemcials from the ToxCast library were tested in eight-point concentration-response experiments. Cell culture and cytotoxicity assays were conducted at Thermo Fisher Scientific's Custom Services facility (Madison, WI). A single lot of human HepaRG cells (Thermo Fisher Scientific, Frederick, MD) was used for the cell culture experiments. 96-well format collagen type I coated plates of human HepaRG cells were prepared using established methods. Briefly, cryopreserved HepaRG cells were thawed, plated at a density of approximately 100,000 cells/well in HepaRG Thaw, Plate, and General Purpose media (HPRG770, Thermo Fisher Scientific), and incubated for 48 hours. 0.5% DMSO was selected as vehicle control to balance the requisite need of DMSO in HepaRG cultures to maintain differentiation (for example, baseline metabolism, proportions of hepatocytes vs. cholangiocytes), while enabling further hepatic receptor pathway activation (for example, PXR and CAR) in response to chemical exposure. 48 hours after plating, the culture medium was replaced with HepaRG Serum-Free Incudtion Media. Cells were exposed to each test chemical in duplicate and maintained in CO2 incubators for another 48 hours. Chemical plates were thawed to room temperature and 200x concentrations of treatment groups were prepared. 8-point conentration-reponse curves were made with the highest exposure at 100 uM, followed by half-log dilutions, all in 0.5% DMSO. Each test plate contained variouse controls, induction positive controls (1mM phenobarbital), cytotoxicity positive controls ([…] aflatoxin B1), vehicle controls (0.5% DMSO), and total lysis controls (0.5% DMSO). Cell morphology images were taken using an Essen IncuCyte FLR automated microscope, with six 96-well plates imaged in about 24 minutes. Images were captured and exported and JPEG files. Spent culture media was transfered to black-well plates for the LDH assay, and remaining media was sorted at -80 C for later use. Cells were treated with RLT buffer and frozen until shipped for gene expression analysis. Total RNA was isolated from the cell suspension in 75 uL of Buffer RLT (Qiagen, Germantown, MD 20874) by Quintiles/Expression Analysis (Durham, NC) using a custom isolation procedure. Total RNA from each plate well was transferred to a preamplification plate. Fluidigm's 96.96 Dynamic ArrayTM (Fluidigm, Amsterdam, the Netherlands) technology was used for gene expression analyses by quantitative reverse transcription polymerase chain reaction (qRT-PCR, performed by Quintiles/Expression Analysis, Durham, NC)89. Standard TaqManTM Assays (Applied Biosystems/ThermoFisher Scientific, Foster City, CA) were used to assess the expression of 93 genes selected based on their selectivity and sensitivity to important hepatic receptors known to be modulated by environmental chemicals; importance in human hepatocyte functionality; and hepatotoxicity. […]

| Compound | outcome | AC50 |
| --- | --- | --- |
| c1ccc(NNc2ccccc2)cc1 | inactive |  |
| CCN(CC)CCO | inactive |  |
| CN(C)C(=O)Nc1ccc(Cl)cc1 | inactive |  |
| Clc1ccc(Cl)c(Cl)c1 |  | 50 µM (active) |
| CCC(C)c1ccc(O)cc1 (stereo not given) | inactive |  |
| CC(C)(C)OOC(C)(C)CCC(C)(C)OOC(C)(C)C | inactive |  |
| CCOc1cccc(C2(N3CCN(c4ccccc4)CC3)CCC(C)CC2)c1 (stereo not given) | inactive |  |
| COC(=O)Nc1nc2ccccc2[nH]1 | inactive |  |
| Cn1cc(-c2ccccc2)c(=O)c(-c2cccc(C(F)(F)F)c2)c1 | inactive |  |
| Cc1ccc([N+](=O)[O-])cc1 |  | 17.3 µM (active) |
| [Cl-].[Cl-].[Hg+2] | inactive |  |
| CC(C)(O)c1cnn2c(-c3ccc(F)c(-c4c(F)cccc4C#N)c3)cnc2n1 |  | 4.14 µM (active) |
| CCC12COCN1COC2 | inactive |  |
| Nc1ccc(Cl)cc1N |  | 23.1 µM (active) |
| CO[C@@H]1[C@H](OC(=O)NC(=O)CCl)CC[C@]2(CO2)[C@H]1[C@@]1(C)O[C@@H]1CC=C(C)C | inactive |  |
| Clc1ccc(C(c2ccc(Cl)cc2)C(Cl)(Cl)Cl)cc1 | inactive |  |
| ClC1=C(Cl)C2(Cl)C3C(Cl)C=CC3C1(Cl)C2(Cl)Cl (stereo not given) |  | 13.8 µM (active) |
| [As]#[In] | inactive |  |
| COc1cc(C=O)cc2c1[C@H](COC(N)=O)[C@]1(OC(C)=O)ON2C[C@H]2[C@@H]1N2C(C)=O |  | 0.417 µM (active) |
| CC(C)(OOC(C)(C)c1ccccc1)c1ccccc1 | inactive |  |

| Compound | outcome | AC50 |
| --- | --- | --- |
| CN(C)[C@@H]1C(=O)C(C(N)=O)=C(O)[C@@]2(O)C(=O)C3=C(O)c4c(O)cccc4[C@@](C)(O)[C@H]3C[C@@H]12 | inactive |  |
| CCCCC(CC)COC(=O)c1ccc(C(=O)OCC(CC)CCCC)c(C(=O)OCC(CC)CCCC)c1 (stereo not given) | inactive |  |
| CCCCCCCCOC(=O)c1ccc(C(=O)OCCCCCCCC)c(C(=O)OCCCCCCCC)c1 | inactive |  |
| Clc1ccccc1Cl | inactive |  |
| ClCCOCCCl | inactive |  |
| Oc1ccc2ccc3cccc4ccc1c2c34 |  | 50 µM (active) |
| c1ccc(N=Nc2ccccc2)cc1 | inactive |  |
| COP(=S)(OC)SCN1C(=O)c2ccccc2C1=O | inactive |  |
| C[N+](C)(C)CC1CO1 (stereo not given) | inactive |  |
| CNC(=O)Oc1cccc2c1OC(C)(C)C2 |  | 9.92 µM (active) |
| COC(=O)c1ccccc1N | inactive |  |
| O=Cc1ccco1 | inactive |  |
| Cc1cccc(N)c1N |  | 46 µM (active) |
| CS(=O)(=O)NC(=O)c1cc(Oc2ccc(C(F)(F)F)cc2Cl)ccc1[N+](=O)[O-] | inactive |  |
| O=C1CCCO1 | inactive |  |
| Cc1cc(N=Nc2ccccc2C)ccc1N |  | 12.8 µM (active) |
| CC(C)(C)OOC(=O)c1ccccc1 | inactive |  |
| Cc1ccc(N)cc1 | inactive |  |
| CCOC(=O)[C@]1(c2ccccc2)Oc2ccccc2[C@@H]1N |  | 90.5 µM (active) |
| C=CCc1ccc2c(c1)OCO2 | inactive |  |

— PubChem BioAssay (EPA / NIEHS)
